Screening data from PubChem BioAssay.
Only some compounds are listed: those with a hit (about 1.3% of all), similar ones and a draw of the others.
LYPLA2 inh = blocks human lysophospholipase 2, a PME1 counter-screen | recombinant LYPLA2, FP-Rh probe fluorescence polarization | inhibition, % at 5.9 µM | actives 0.38% (n = 320,000) | AID 2177;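 active = inhibition above the screen-wide mean plus 3 SD, limit set per campaign, cut at about 26% in these data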;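 also: 0% = LYPLA2 with DMSO and 100% = wells lacking LYPLA2 enzyme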
Target sequence (O95372 whole entry, looked up): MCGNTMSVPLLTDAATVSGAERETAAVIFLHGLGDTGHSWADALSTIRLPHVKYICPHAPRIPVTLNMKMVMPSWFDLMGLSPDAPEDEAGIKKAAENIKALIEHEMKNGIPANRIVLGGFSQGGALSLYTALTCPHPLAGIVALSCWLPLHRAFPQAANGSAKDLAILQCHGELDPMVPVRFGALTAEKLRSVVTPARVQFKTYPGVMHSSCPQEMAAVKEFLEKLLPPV
PREPL inhibitor = inhibitors of human prolyl oligopeptidase-like enzyme PREPL; Q4J6C6; recombinant PREPL, fluorescence polarization activity-based probe; inhibition, % at 5.96 µM; actives 0.68% (n = 320,000); AID 2751;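 also: 0% = enzyme with DMSO and 100% = wells lacking enzyme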
PME-1 inh = blocks human protein phosphatase methylesterase 1; actives 0.53% (n = 320,000); recombinant PME-1, FP-Rh probe fluorescence polarization; Q9Y570; inhibition, % at 5.9 µM;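 active = inhibition above the campaign mean of all compounds plus 3 SD, cut at about 26% in these data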;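 also: competitive labeling of PME-1 active site by serine hydrolase directed probe; 0% = PME-1 with DMSO and 100% = wells lacking PME-1 enzyme; inhibitors block probe labeling so polarization falls and inhibition rises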
Fam108B inh = blocks mouse Fam108B hydrolase in RBBP9 counter-screen; inhibition, % at 9.51 µM; actives 0.33% (n = 300,000); recombinant Fam108B, FP-Rh probe fluorescence polarization; AID 1947;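 active = inhibition above the screen mean inhibition plus 3 SD, computed separately per campaign, cut at about 18% in these data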;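 also: inhibitors lower polarization as less probe binds the enzyme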
LYPLA1 inh = blocks human lysophospholipase 1, a PME1 counter-screen; inhibition, % at 5.9 µM; O75608; recombinant LYPLA1, FP-Rh probe fluorescence polarization; actives 0.16% (n = 320,000); AID 2174;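 active = inhibition above the mean of all tested compounds plus 3 SD, set per campaign, cut at about 14% in these data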;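 also: inhibitors block serine hydrolase probe labeling of LYPLA1 so polarization falls; 0% = enzyme with DMSO and 100% = wells lacking LYPLA1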
Target sequence (O75608 whole entry, looked up): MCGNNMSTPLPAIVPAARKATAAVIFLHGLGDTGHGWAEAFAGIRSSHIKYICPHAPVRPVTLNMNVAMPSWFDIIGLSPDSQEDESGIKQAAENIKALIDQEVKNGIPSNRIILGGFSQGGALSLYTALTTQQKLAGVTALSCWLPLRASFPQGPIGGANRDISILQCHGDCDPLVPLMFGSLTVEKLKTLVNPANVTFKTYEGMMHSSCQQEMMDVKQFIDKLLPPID
PREPL confirm = human PREPL inhibition, confirmation. shares compounds with PREPL inhibitor. recombinant PREPL, fluorescence polarization activity probe. inhibition, % at 5.96 µM. actives 67% (n = 2,000);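 also: 0% = protein with DMSO and 100% = wells lacking protein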
* = called active by the depositor. Rule as the data show it, unless noted: active = inhibition above about 43%; inactive = the rest.

`CN1CCN(c2nc3c(c(=O)n(C)c(=O)n3C)n2CCSc2nc3ccccc3s2)CC1` gave LYPLA2 inh 0.2, PREPL inhibitor 44.6*, PME-1 inh 7.9, Fam108B inh -3.8, LYPLA1 inh -3.5 and PREPL confirm 33.6.
Screening CC(=O)N1CCN(c2ccc(NCc3ccc(-c4ccc(Br)cc4)o3)cc2)CC1 returned PREPL inhibitor 70.7* and PREPL confirm 66.4*.
Screening CCC(C)NC(=O)Cn1cnc2sc(C)c(S(=O)(=O)N3CCCCC3)c2c1=O (configuration not stated) returned LYPLA2 inh -4.3, PREPL inhibitor 8.2, PME-1 inh 2.7, Fam108B inh 0.8 and LYPLA1 inh 3.8.
CC(=O)N1CCN(c2ccc(NCc3cccc4ccccc34)cc2)CC1 was read as LYPLA2 inh 6.0, PREPL inhibitor 78.4*, PME-1 inh -0.3, Fam108B inh 2.5, LYPLA1 inh 7.9 and PREPL confirm 62.0*.
For C/C(=N\NC(=O)CN1CCN(Cc2ccc(C)cc2)CC1)c1ccncc1 the results were LYPLA2 inh 5.5, PREPL inhibitor 4.9, PME-1 inh 1.2, Fam108B inh 6.7 and LYPLA1 inh 1.4.
Screening CCNC(=O)N(C)C[C@H]1N[C@@](C)(C(=O)OC)[C@H]2C(=O)N(Cc3ccccc3)C(=O)[C@@H]12 returned PREPL inhibitor 2.4.
For CC(C)c1ccc(S(=O)(=O)/N=C2\C=C(NS(=O)(=O)c3ccccc3)C(=O)c3ccccc32)cc1 the results were LYPLA2 inh -19.2, PREPL inhibitor 9.2, PME-1 inh -12.4, Fam108B inh 5.5 and LYPLA1 inh -13.3.
Screening Cc1ccccc1CSCC(=O)Nc1c(C)n(C)n(-c2ccccc2)c1=O returned LYPLA2 inh -0.8, PREPL inhibitor -9.7, PME-1 inh -2.2, Fam108B inh 2.5 and LYPLA1 inh -1.1.
`COc1ccc2[nH]c(C)c(C(=O)CN3CCN(C/C=C/c4ccccc4)CC3)c2c1` gave LYPLA2 inh 4.7, PREPL inhibitor 44.2*, PME-1 inh 1.6, Fam108B inh 0.0, LYPLA1 inh 1.5 and PREPL confirm 34.8.
S=C(Nc1ccc(N2CCOCC2)cc1)Nc1ccc2nc(-c3ccco3)c(-c3ccco3)nc2c1 was read as LYPLA2 inh 4.5, PREPL inhibitor 45.6*, PME-1 inh 50.5*, Fam108B inh 17.7, LYPLA1 inh -2.6 and PREPL confirm 21.7.
`COc1ccc(NC(=O)c2ccc(-c3ccc(-c4noc(C)n4)cc3C)cc2)cc1N1CCN(C)CC1` gave LYPLA2 inh 1.8, PREPL inhibitor 75.7*, PME-1 inh 6.8, Fam108B inh 5.7, LYPLA1 inh 2.8 and PREPL confirm 60.5*.
O=C1[C@@H]2Cc3c([nH]c4ccccc34)CN2C(=O)CN1CCCO was read as LYPLA2 inh 1.2, PREPL inhibitor 6.4, PME-1 inh -0.2, Fam108B inh 1.4 and LYPLA1 inh -15.2.
Screening O=C(O)/C=C\C(=O)Nc1ccc(N2CCN(c3ccc(Cl)cc3)CC2)cc1 returned LYPLA2 inh 5.7, PREPL inhibitor 48.3*, PME-1 inh 5.4, Fam108B inh 1.8, LYPLA1 inh 5.8 and PREPL confirm 29.4.
`Clc1cccc(-c2ccc(C3Nc4cccc5cccc(c45)N3)o2)c1` gave PREPL inhibitor 49.0* and PREPL confirm 60.9*.
`COCc1cc(CN2CCCC(C(=O)Nc3ccc(-c4ccco4)cc3)C2)ccc1OC` (configuration not stated) gave LYPLA2 inh -1.9, PREPL inhibitor -0.1, PME-1 inh -5.5, Fam108B inh -8.0 and LYPLA1 inh -7.8.
`CN1C(=O)c2cccc3c(Cl)ccc(c23)C1=O` gave LYPLA2 inh 2.7, PREPL inhibitor 0.6, PME-1 inh 2.3, Fam108B inh 0.6 and LYPLA1 inh 1.4.
`CCNC(=O)/C(C#N)=C/c1c(N2CCN(c3ccc(OC)cc3)CC2)nc2c(C)cccn2c1=O` gave LYPLA2 inh -4.5, PREPL inhibitor 54.5*, PME-1 inh 7.1, Fam108B inh 7.4, LYPLA1 inh -5.4 and PREPL confirm 49.3*.
Screening O=C(COC(=O)c1ccc2ccccc2n1)NC1CCCCC1 returned LYPLA2 inh 4.4, PREPL inhibitor -3.6, PME-1 inh -0.6 and LYPLA1 inh -2.1.
`COCCNC(=O)/C(C#N)=C/c1c(N2CCN(c3ccc(OC)cc3)CC2)nc2c(C)cccn2c1=O` gave LYPLA2 inh 4.5, PREPL inhibitor 54.5*, PME-1 inh 5.7, Fam108B inh 5.5, LYPLA1 inh 1.7 and PREPL confirm 49.1*.
COc1cc(/C=N/n2cnnc2)ccc1OCc1ccccc1 was read as LYPLA2 inh 1.2, PREPL inhibitor 46.2*, PME-1 inh -2.7, Fam108B inh -5.6, LYPLA1 inh 0.0 and PREPL confirm 42.3.
`CCC(CO)Oc1cc(NCc2ccc(Cl)cc2)c2ncn(C(C)C)c2c1` (configuration not stated) gave PREPL inhibitor 48.1* and PREPL confirm 22.6.
`CN(CC(=O)Nc1ccc(Cl)cc1)C(=O)c1cccc(S(=O)(=O)N2CCN(Cc3ccccc3)CC2)c1` gave LYPLA2 inh -5.8, PREPL inhibitor 55.2*, PME-1 inh -4.6, Fam108B inh -1.1, LYPLA1 inh -4.3 and PREPL confirm 67.7*.
For Cc1ccc(N2C(=O)c3cccc4c(C(=O)O)ccc(c34)C2=O)cc1 the results were LYPLA2 inh 7.9, PREPL inhibitor -6.9, PME-1 inh 1.7, Fam108B inh -4.1 and LYPLA1 inh 1.6.
`O=C1CCCN1CCC1CCN(C2CC(=O)N(Cc3ccc(N4CCCC4=O)cc3)C2=O)CC1` (configuration not stated) gave LYPLA2 inh -0.8, PREPL inhibitor -0.9, PME-1 inh 2.1, Fam108B inh 3.0 and LYPLA1 inh -0.6.
For COc1ccc(-n2nc3c(N4CCC(C(=O)NCc5ccccc5C)CC4)nnc(C)c3c2C)cc1 the results were LYPLA2 inh 1.3, PREPL inhibitor 39.3, PME-1 inh -1.8, Fam108B inh 1.4 and LYPLA1 inh -3.2.
`COc1cccc(/C=N/NC(=O)c2cc3c(OC)cccc3[nH]2)c1OC` gave LYPLA2 inh -7.3, PREPL inhibitor 10.5, PME-1 inh 18.1, Fam108B inh -1.2 and LYPLA1 inh -8.6.
`O=C(O)c1cccc(N2C(=O)c3ccc4c5c(ccc(c35)C2=O)C(=O)N(c2cccc(C(=O)O)c2)C4=O)c1` gave LYPLA2 inh 6.5, PREPL inhibitor 5.0, PME-1 inh 8.0, Fam108B inh 4.6 and LYPLA1 inh 4.4.
For O=C(c1cccnc1)N1CCN(Cc2ccc3ccccc3c2)CC1 the results were LYPLA2 inh 5.6, PREPL inhibitor 45.2*, PME-1 inh -6.8, Fam108B inh -2.7, LYPLA1 inh -1.6 and PREPL confirm 36.3.
